# Data from PubChem BioAssay AID652104 (National Center for Advancing Translational Sciences (NCATS), 2013).
# In all, about 410,000 compounds went through this assay and about 7,200 (1.8%) were called active. Not shown: some 7% with an inconclusive outcome. The list comes from a sample in which actives are over-represented; it also holds similar structures and randomly drawn compounds. Entries that show only a call come without a potency. Unmarked numbers belong to inactive results. The call rests on the fitted dose curve; in most records, active means well fitted activation curve with a large enough effect; inconclusive means small, poorly fitted or top-dose-only effect, or another doubt; inactive means no such curve, though single readings can be large or run the other way.
# Assay: qHTS of TDP-43 Inhibitors; further: nearly all actives have a fitted effect of over 50% in size
# Conditions: TDP-43 expressing yeast growth rescue, BacTiter-Glo, 24 h; series mostly up to 46.1 µM
# Method in brief: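 Cell-based yeast growth screen: TDP-43 expression induced in galactose, inoculum OD600=0.02 after raffinose pregrowth to mid-log. Read-out BacTiter-Glo luminescence at 24 hr, 30 deg C; inhibition of toxicity seen as signal increase.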
# Potency means the concentration at half of the fitted maximal effect.
Structure (SMILES),Potency,growth rescue (activation)
CCN(CC)S(=O)(=O)c1ccc2c(c1)c(=O)c(C(=O)N1CCN(c3cccc(Cl)c3)CC1)cn2C,inactive,
O=C(c1ccc2c(c1)N(Cc1ccccc1F)C(=O)c1ccccc1S2(=O)=O)N1CCOCC1,inactive,
COc1ccc(OCC(=O)NCCS(=O)(=O)N2CCN(c3ccc(F)cc3)CC2)cc1,inactive,
CCCN(CCC)S(=O)(=O)c1ccc(C(=O)Nc2sc3c(c2C(=O)OC)CCN(CC)C3)cc1,inactive,
CCSc1ncc(Cl)c(C(=O)Nc2c(C(=O)c3ccccc3)oc3ccccc23)n1,inactive,
Cc1ccc2nc(-c3ccc(O)cc3)c(Nc3ccc4c(c3)OCO4)n2c1,inactive,
CCOc1ccc(CNC(=O)C2CCN(c3nnc(-n4cccc4CNc4ccc(C)cc4)s3)CC2)cc1OC,inactive,
CCN(CC)CCN(C)C(c1ccnc2ccccc12)c1nnnn1-c1ccc2c(c1)OCCO2 (centres undefined),inactive,
CCOC(=O)c1cnc(SCC(=O)Nc2cccc(OC)c2)nc1N,inactive,
CCC1=Nc2cc(C(=O)NCCCOC(C)C)ccc2Sc2ccc(C)cc21,inactive,
CCOc1ccc(NC(=O)CCC(=O)N2CC(C)Oc3ccc(C)cc32)cc1 (centres undefined),inactive,
CCOC(=O)c1ccccc1NC(=O)c1sc2nc(-c3ccc(F)cc3)cn2c1C,inactive,
CC(=O)c1ccc(NC(=O)CSc2nnc(NC(=O)Nc3ccccc3)s2)cc1,inactive,
Cc1ccc(Nc2c(-c3ccc(C)cc3)nc3cnccn23)cc1,22.4 µM (active),
COc1ccc(CCNc2nc(-c3ccc(F)cc3)cc(C(F)(F)F)n2)cc1OC,inactive,
COC(=O)c1ccc2nc(-c3ccc(C)cc3)c(Cc3ccc(OC)cc3C)n2c1,inactive,
CCOc1ccc(-n2c(C)nc3c(cnn3-c3ccc(C)cc3)c2=O)cc1,inactive,
Cc1ccc(Cn2c(C)c3cnn(CC(=O)NCc4ccccc4)c(=O)c3c2C)cc1,inactive,
COc1ccc(NC(=O)NC(C)c2c(-n3cccc3)sc(C)c2C)cc1OC (centres undefined),inactive,
CCOC(=O)c1c(NC(=O)COc2cc(C)ccc2C(C)C)sc(C)c1C,inactive,
COc1ccc(-n2c(SC)nc3sc4c(c3c2=O)CCN(C(C)=O)C4)cc1,inactive,
COc1ccc(C2c3c(oc4ccccc4c3=O)C(=O)N2Cc2ccc3c(c2)OCO3)cc1 (centres undefined),inactive,
CC(=O)Nc1ccc(NC(=O)CCCc2nc(-c3ccc(C(C)(C)C)cc3)no2)cc1,inactive,
CCOc1ccc(-c2cc(C)n3nc(C(=O)Nc4ccc(C)c(C)c4)cc3n2)cc1,inactive,
COc1ccc2c(c1)CC[C@@H]1[C@@H]2CC[C@]2(C)C(=O)CC[C@@H]12,12.6 µM (active),

Structure (SMILES),Potency,growth rescue (activation)
CCc1ccc(C(=O)NNC(=O)C2CCN(c3ncnc4sc(C)c(C)c34)CC2)cc1,inactive,
OCc1cnc(SCc2ccc(F)cc2)n1Cc1ccc(F)cc1,inactive,
O=C(CSc1nc2ccccc2o1)N1CCN(c2ccc(Cl)cc2)CC1,inactive,
CCCCNc1c(-c2cccc(Sc3ccc(OC)cc3)c2)nc2ccccn12,inactive,
O=C(COC(=O)COc1cccc(F)c1)NCC1CCCCC1,inactive,
CN(Cc1ccccc1)C(=O)c1cn(C)c2ccc(S(=O)(=O)N(C)C3CCCCC3)cc2c1=O,inactive,
O=C(Nc1ccc2c(c1)OCCO2)C1CCCC1,inactive,
COc1ccc(OC)c(CNC(=O)Cn2nc(C)c3c(C)n(-c4ccccc4)nc3c2=O)c1,inactive,
CC1CCN(c2nc3ccc(C(=O)N4CCN(c5ccccc5)CC4)cc3s2)CC1,inactive,
COC(=O)c1cc(NC(=O)CCS(=O)(=O)c2cc(Br)cc3c2N(C(=O)C2CC2)CC3)cc(C(=O)OC)c1,inactive,
COc1ccc(C2CC(=O)Nc3c2c(=O)nc2c(C)cccn32)cc1OC (centres undefined),,25.6% [at 9.22 µM]
Cc1ccc2nc(CN3CCN(S(=O)(=O)c4ccc(C)c(C)c4)CC3)oc2c1,inactive,
CC(=O)Nc1cnc(-c2ccc(O)cc2C)cn1,inactive,
COc1ccc(-c2ccc(C(=O)NCCN3CCOCC3)c3occc23)c(C)c1,inactive,
O=C(Nc1cccc(F)c1)NC1CCCc2ccccc21 (centres undefined),12.6 µM (active),
Cc1c(Cl)cccc1NC(=S)N(Cc1ccccc1)Cc1cccnc1,inactive,
O=C(Nc1cccc(-c2nc3ccccc3o2)c1)c1cccc(Br)c1,inactive,
O=C(Nc1ccc(O)c(-c2nc3ccccc3o2)c1)c1ccc(-c2cccc(Cl)c2)o1,inactive,
Cc1ccc(NC(=O)CN2C(=O)CC(C)Sc3ccccc32)c(C)c1 (centres undefined),17.8 µM (active),
COc1cc(Nc2nc(-c3ccc(OC)c(OC)c3)nc3ccccc23)cc(OC)c1,inactive,
COCCNc1cc(-c2ccccc2)nc2cc(-c3cccc(F)c3)nn12,3.16 µM (active),
Cc1sc2ncnc(N3CCC(C(=O)Nc4ccc(F)cc4Cl)CC3)c2c1C,15.8 µM (active),
N/C(=N\OC(=O)Cc1ccccc1[N+](=O)[O-])c1ccc(Br)cc1,15.8 µM (active),
O=C1CC(c2cccc(Br)c2)C2=C(CCCC2=O)N1 (centres undefined),inactive,
CNC(=O)c1ccsc1NC(=O)c1ccc(S(=O)(=O)N2CCc3ccccc32)cc1,inactive,

Structure (SMILES),Potency,growth rescue (activation)
CCOC(=O)C1CCCN(C(=O)c2ccc(-n3ccc4ccccc43)s2)C1 (centres undefined),inactive,
Cc1cc(C)cc(OC(C)C(=O)Nc2nc3c(s2)CCCC3)c1 (centres undefined),inactive,
CC(NC(=O)COc1ccccc1)C(=O)NC1=NCCS1 (centres undefined),inactive,
CN1C(=O)c2[nH]nc(-c3ccc(F)cc3)c2C1c1ccccn1 (centres undefined),inactive,
Cc1ccc(CSc2oc(-c3cccs3)nc2S(=O)(=O)c2ccc(C)cc2)cc1,inactive,
CCOc1ccc(/C=C(\C#N)c2nc3ccccc3c(=O)[nH]2)cc1OC,inactive,
O=C1C(=O)N(CC2COc3ccccc3O2)c2ccccc21 (centres undefined),28.2 µM (active),
O=C(Cn1cc(SCc2cccc(Cl)c2)c2ccccc21)N1CCCCC1,inactive,
CCOc1ccccc1C(=O)NCC(c1ccc(N(C)C)cc1)N1CCCC1 (centres undefined),inactive,
Cn1cc(S(=O)(=O)NC(c2ccccc2)c2ccccc2)c(=O)n(C)c1=O,inactive,
CCOC(=O)c1ccc(NC(=O)c2c(NCc3cccc(OC)c3)sc3c2CCC3)cc1,inactive,
Cn1c(=O)c2c(-c3ccccc3Br)n(Cc3ccccc3)cc2n(C)c1=O,22.4 µM (active),
CCOC(=O)c1ccc(N2C(=O)CC(N3CCN(C(=O)c4ccccc4)CC3)C2=O)cc1 (centres undefined),inactive,
COc1ccccc1N1CCN(c2ccc(=O)n(CC(=O)NCc3ccc(OC(C)C)cc3)n2)CC1,inactive,
COc1ccc(C=C2CCC3C(CCCC34OCCO4)C2=O)cc1 (centres undefined),inactive,
S=C(NCC1CCCO1)N1CCN(c2ccc(Cl)c(Cl)c2)CC1 (centres undefined),22.4 µM (active),
Nc1ncc(S(=O)(=O)Nc2ccc(OC(F)(F)F)cc2)cn1,inactive,
CCOC(=O)c1ccc(N2C(=O)CC(N(C)Cc3ccccc3)C2=O)cc1 (centres undefined),2.82 µM (active),
CCOc1ccc(CCNC(=O)Cn2nc(CC)n3c(cc4sc(CC)cc43)c2=O)cc1OCC,inactive,
CC(C)(C)N(Cc1ccccc1)C(=O)c1ccncc1,inactive,
COC(=O)c1c(NC(=O)C(C)Oc2ccc(Cl)c(C)c2)sc(C)c1C (centres undefined),inactive,
CCCCCn1c(=O)[nH]c2cc(C(=O)NCCN(C)CCCC)ccc2c1=O,inactive,
CC(Sc1oc(-c2ccco2)nc1S(=O)(=O)c1ccc(Br)cc1)c1ccccc1 (centres undefined),inactive,
Cc1ccc(Cn2c(=O)n(Cc3nc(-c4ccccc4)no3)c(=O)c3cc4c(cc32)OCO4)cc1,inactive,
Cc1c(NC(=S)NC(=O)CCc2ccccc2)c(=O)n(-c2ccccc2)n1C,inactive,

Structure (SMILES),Potency,growth rescue (activation)
CCS(=O)(=O)N1CCc2cc(C(=O)N3CCN(c4ccccc4OC)CC3)ccc21,inactive,
CC(NC(=S)Nc1ccccc1)C1COc2ccccc2O1 (centres undefined),12.6 µM (active),
COc1ccccc1N1CCN(c2ncnc3sc(C)c(-c4ccccc4)c23)CC1,17.8 µM (active),
CCN(C(=O)C1CCCN(c2nc(-c3ccc(OC)cc3)no2)C1)c1ccc(OC)cc1 (centres undefined),22.4 µM (active),
CCc1ccccc1NC(=O)CSc1nnc(-c2ccccc2)c(-c2ccccc2)n1,inactive,
COC(=O)c1c(NC(=O)c2cc(=O)c3c(C)cc(C)cc3o2)sc2c1CCCC2,inactive,
CCC(=O)N1CCc2cc(S(=O)(=O)NC(C(=O)Nc3ccc(C(C)=O)cc3)C(C)C)ccc21 (centres undefined),inactive,
O=C(Cn1ncc2c3ccccc3n(Cc3ccccc3)c2c1=O)NC1CCCCCC1,inactive,
Cc1cc2nc(-c3ccc(F)cc3)c(Cc3ccsc3)n2c(C)c1Br,inactive,
CC(=O)c1ccc(N2CCN(CC(=O)Nc3ccccc3N3CCOCC3)CC2)cc1,,-6.9% [at 9.22 µM]
CC1CCN(C(=O)c2ccc(S(=O)(=O)Cc3cc(F)ccc3F)c([N+](=O)[O-])c2)CC1,11.2 µM (active),
O=C(O)CCC(=O)NCc1ccc(C(=O)O)cc1,inactive,
COc1ccccc1-c1n[nH]c2c1[C@H](C)CC[C@H]2C(C)C,25.1 µM (active),
COc1cc(OC)cc(-c2nc3nc(C)c(CCC(=O)Nc4ccc(C)cc4)c(C)n3n2)c1,inactive,
O=C(COc1ccc2ccc(=O)oc2c1)NCC(O)c1ccccc1 (centres undefined),inactive,
CCOc1ccccc1C(=O)NC1(C(F)(F)F)NC(=O)N(CCc2ccc(OC)c(OC)c2)C1=O (centres undefined),inactive,
CN(C)c1ccc(C(CNS(=O)(=O)c2cc(F)ccc2F)N2CCOCC2)cc1 (centres undefined),inactive,
C=CCOc1ccc(/C=N/NC(=O)C(C)Sc2ccccn2)cc1OCC (centres undefined),inactive,
Cc1ccc2cc(/C=N/NC(=O)[C@@H]3CCCN3)c(Cl)nc2c1,4.47 µM (active),
O=C(c1cnn(-c2ccc(F)cc2)c1-n1cccc1)N1CCN(c2ccc(F)cc2)CC1,25.1 µM (active),
Cc1cc([N+](=O)[O-])c(NC2CCCCC2)c([N+](=O)[O-])c1,35.5 µM (active),
CSc1ccccc1-c1nnc(NC(=O)c2ccc3c(c2)OCCO3)o1,inactive,
CCn1c(=O)c(=O)n(CC)c2cc(N3CCCCC3)c(NC(=O)c3cccc(F)c3)cc21,inactive,
CCS(=O)(=O)N1CCN(C(=O)c2cccs2)CC1,inactive,
